High-throughput results: PubChem, several laboratories
This is a sample that favours compounds with a hit; in the whole collection about 3.8% have one here.
ADAM17 inh – ADAM17 inhibition, QFRET primary screen | P78536 | recombinant ADAM17, EDANS/DABCYL FRET peptide cleavage | inhibition, % at 6.95 µM | 0.83% of 370,000 active;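 active = inhibition above the mean of compounds lying between control limits plus 3 SD, set per campaign, cut at about 8.5% in these data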;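 note: 0% = DMSO-only wells as the low control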
FGF22 binding – binders of recombinant human FGF22 by thermal shift; Q9HCT0; SYPRO orange fluorescence; percent of sucrose octasulfate shift, DMSO zero; activity (Tm shift, normalised), % at 9.99 µM; 1.5% of 340,000 active; AID 651658;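 active = mean Tm shift, scaled 0 neutral to 100 positive control, at about 1.3% or above, every replicate too, limit read from the data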
proKLK7 act – proKLK7 (human) activation, primary screen; 0.9% of 370,000 active; P49862; AID 652039; purified proKLK7, EDANS-DABCYL substrate fluorescence; 100% is mature enzyme control, 0% vehicle; activation, % at 7 µM;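 active = activation above the mean of all tested compounds plus 3 SD, computed per campaign excluding outliers beyond control limits, cut at about 13% in these data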
Ecoli rRNA inh – inhibitors of bacterial rRNA selective over humanized ribosomes | E. coli WT GFP vs humanized-ribosome RFP mutants, fluorescence, 24 h; hits give low values; DMSO median 0, no signal -100 | GFP signal change (wild-type ribosome), % (concentration not given with the values) | 1.6% of 350,000 active;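 active = significant combined selectivity score with lowered wild-type GFP, culture density cut under 30%, mutant RFP and density less affected; inactive = any of these conditions unmet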
ADAM10 inh – inhibits human ADAM10; O14672; 0.62% of 370,000 active; inhibition, % at 7 µM; AID 720582; recombinant ADAM10, EDANS/DABCYL FRET peptide cleavage, 3 h;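 active = inhibition above a per-campaign cutoff equal to the mean of compounds falling between control-based bounds plus 3 SD, cut at about 20% in these data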;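 note: 0% = DMSO wells while the 100% control is not disclosed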
KLK7 act conf – confirmation of human kallikrein-7 zymogen activators | shares compounds with proKLK7 act | purified proKLK7, EDANS-DABCYL substrate fluorescence; scaled: vehicle 0, mature enzyme 100 | activation, % at 7 µM | 68% of 3,200 active | AID 686949;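 active = activation, as change over the incubation, above the mean of all tested compounds plus 3 SD, cut at about 13% in these data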
EDANS-DABCYL int – optically interferes with EDANS-DABCYL signal, flagging KLK7 hits; shares compounds with proKLK7 act; EDANS-DABCYL substrate fluorescence interference, no enzyme, 4 h; solvent 0%, active enzyme control 100%; activation, % at 7 µM; 80% of 3,200 active;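 active = activation above the all-compound mean plus 3 SD, ignoring values outside control-based bounds, cut at about 4.8% in these data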;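 note: value is the 4 h activation minus the activation read at time zero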
The depositor's hits bear a star; i = inactive; . = not tested or not shown; ! = not active in a repeat.

SMILES	ADAM17 inh	FGF22 binding	proKLK7 act	Ecoli rRNA inh	ADAM10 inh	KLK7 act conf	EDANS-DABCYL int
COc1ccc(CCNC(=O)COC(=O)c2ccco2)cc1OC	-6	.	0	.	2	.	.
CCc1cc2c(=O)c(Oc3ccccc3)c(C)oc2cc1O	i	.	55*	.	i	65*	78*
CCOC(=O)N1CCN(C(=O)Nc2ccc3nc(-c4ccccn4)c(-c4ccccn4)nc3c2)CC1	-137	.	32*	.	-382	32*	33*
C#CCNC(=O)C1=C[C@@H](C(C)(C)C)C[C@@H](OCCCCO)O1	.	0	.	.	.	.	.
C[C@@H]1CN([C@H](C)CO)C(=O)c2cc(C#CCN(C)C)cnc2O[C@H]1CN(C)Cc1ccccn1	.	0	.	-3	.	.	.
CCC(=O)Oc1ccc2c(C)c(Cl)c(=O)oc2c1	i	.	40*	.	i	672*	655*
OC[C@@H]1[C@H](c2ccc(-c3cccnc3)cc2)[C@@H]2CN(CC3CCOCC3)CCCCN12	.	0	.	.	.	.	.
CC(C)c1ccc(/C=C2\Oc3c(ccc(O)c3CN3CCN(C)CC3)C2=O)cc1	-49	0	38*	-1	-142	-16	-26
COc1cc(/C=C/C(=O)Nc2nc3ccc(S(=O)(=O)NC(C)C)cc3s2)cc(OC)c1OC	-30	.	15*	.	-82	59*	63*
Cc1c(C)c2c(OCC(=O)N[C@@H](Cc3ccccc3)C(=O)O)cc3c(c2oc1=O)CCC(C)(C)O3	i	0	56*	.	i	59*	58*
CCCCn1nc(C(=O)Oc2ccc3c(C)cc(=O)oc3c2)c2ccccc2c1=O	i	1	45*	2	i	64*	69*
CCOCCCn1c(=NC(=O)c2cccnc2)c(C(=O)OCC)cc2c(=O)n3ccccc3nc21	i	0	29*	-7	i	3	4.5*!
C[C@H](CO)N1C[C@H](C)[C@H](CN(C)C(=O)Nc2ccc(F)cc2)Oc2cc(-c3ccc(F)cc3)ccc2S1(=O)=O	.	.	.	-4	.	.	.
O=S(=O)(Nc1ccc(-c2nc3cccnc3s2)cc1)c1cc(F)ccc1F	i	0	16*	-20*	i	20*	21*
COc1ccc(-c2cc(C(=O)Nc3ccc(S(N)(=O)=O)cc3)c3ccccc3n2)cc1OC	-128	0	131*	-3	-311	77*	95*
Cc1ccnc(NC(c2ccsc2)c2ccc3ccc(C)nc3c2O)c1 (stereo unspecified)	4	0	-1	0	6	.	.
CS(=O)(=O)Nc1ccc2c(c1)[C@@H]1C[C@@H](CC(=O)N3CCOCC3)O[C@H](CO)[C@@H]1O2	.	0	.	-1	.	.	.
CC1(C)Oc2ccc3ccc(=O)oc3c2C(/C=N/O)C1=O (stereo unspecified)	-24	0	27*	13	-86	17*	18*
N#CCc1nn2c(-c3ccccc3)ccnc2c1C#N	-371	0	15*	5	i	8	4.7*
C#CCOc1c(Cl)cc(C2C3=C(CCCC3=O)N(CC(=O)O)C3=C2C(=O)CCC3)cc1OC	i	0	16*	8	i	72*	80*
Cc1cc(=O)oc2c3c(cc(OCC(=O)NCC(=O)O)c12)OC(C)(C)CC3	i	0	43*	8	i	66*	79*
COc1ccc2c3c(n(C)c2c1)[C@H](CO)N(S(C)(=O)=O)CC31CN(C(=O)Nc2cccc(F)c2)C1	.	0	.	-10	.	.	.
O=C(COC(=O)CCc1ccccc1)NCc1ccccc1	-2	0	0	3	-13	.	.
CCOc1cc2c(cc1/C=C/C(=O)O)OC(C)C2 (stereo unspecified)	i	0	62*	1	i	72*	69*
O=C1c2ccccc2-c2n[nH]c3cccc1c23	-51	0	63*	-18	-239	74*	75*
